Reference: PubChem BioAssay AID1159580 (chemical genetic matrix, 2015)
The whole screen tested about 5,500 compounds, of which about 2,000 (36%) were called active. Another 18% or so got no clear call; they are omitted. No stated cut-off is given here; in the data, active means normalized growth mostly below about 0.91 (no sharp cut-off); inconclusive means no clear call, values can overlap the other calls; inactive means mostly above about 0.92. The list shows a part of the results.

Assay: chemical genetic growth profiling, strain panel (AID 1159580);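 further: tested at 20 µM; growth read once vehicle control cultures reached saturation at 30 °C; 1 = growth at the plate median or of vehicle wells; lower values mean less growth of the strain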
Details: S. cerevisiae deletion strains, growth OD

Measured: normalized growth

C/C=C/C(=O)N(CC)c1ccccc1C
inactive: locus YAL021C, strain ccr4, active compounds read low 1.02 | locus YAL026C, strain drs2, active compounds read low 1.01 | locus YAL030W, strain snc1, active compounds read low 1 | locus YBL061C, strain skt5, active compounds read low 0.995 | locus YBR009C, strain hhf1, active compounds read low 1.02 | locus YBR023C, strain chs3, active compounds read low 1.01 | locus YBR171W, strain sec66, active compounds read low 1 | locus YBR231C, strain swc5, active compounds read low 1 | locus YBR279W, strain paf1, active compounds read low 1 | locus YCL011C, strain gbp2, active compounds read low 0.997 | locus YCL016C, strain dcc1, active compounds read low 0.998 | locus YCL061C, strain MRC1, active compounds read low 1.01 | locus YCL069W, strain vba3, active compounds read low 1.01 | locus YCR088W, strain abp1, active compounds read low 1 | locus YDL005C, strain med2, active compounds read low 1 | locus YDL040C, strain nat1, active compounds read low 1 | locus YDR001C, strain nth1, active compounds read low 1 | locus YDR069C, strain doa4, active compounds read low 1.02 | locus YDR137W, strain rgp1, active compounds read low 1.02 | locus YDR159W, strain sac3, active compounds read low 1 | locus YDR195W, strain ref2 0.986 | locus YDR297W, strain sur2, active compounds read low 1 | locus YDR334W, strain swr1, active compounds read low 0.997 | locus YDR335W, strain msn5, active compounds read low 1.01 | locus YDR392W, strain spt3, active compounds read low 0.942 | locus YEL003W, strain gim4, active compounds read low 1.01 | locus YEL037C, strain rad23, active compounds read low 1.01 | locus YEL061C, strain CIN8 (second series), active compounds read low 1.01 | locus YER015W, strain faa2, active compounds read low 1.01 | locus YER016W, strain bim1, active compounds read low 1.01 | locus YER111C, strain swi4, active compounds read low 0.995 | locus YER155C, strain BEM2 (second series), active compounds read low 1.01 | locus YFR010W, strain ubp6, active compounds read low 1.02 | locus YGL167C, strain pmr1, active compounds read low 1 | locus YGL173C, strain kem1, active compounds read low 1.01 | locus YGL227W, strain vid30, active compounds read low 1.01 | locus YGL240W, strain doc1, active compounds read low 1.02 | locus YGL253W, strain hxk2, active compounds read low 1.01 | locus YHR013C, strain ard1, active compounds read low 1.01 | locus YHR027C, strain rpn1, active compounds read low 1.02 | locus YHR030C, strain SLT2, active compounds read low 1.03 | locus YHR079C, strain IRE1, active compounds read low 1.02 | locus YHR142W, strain chs7, active compounds read low 1.02 | locus YJL092W, strain hpr5, active compounds read low 1 | locus YJL095W, strain BCK1 (second series), active compounds read low 1 | locus YJL095W, strain BCK1, active compounds read low 0.977 | locus YJL115W, strain asf1, active compounds read low 1 | locus YJL129C, strain trk1, active compounds read low 1.03 | locus YJL154C, strain vps35, active compounds read low 1.01 | locus YJL164C, strain tpk1, active compounds read low 1.01 | locus YJL166W, strain qcr8, active compounds read low 1.02 | locus YJL187C, strain SWE1, active compounds read low 1.01 | locus YJR066W, strain TOR1, active compounds read low 0.966 | locus YKL160W, strain elf1, active compounds read low 1.01 | locus YKR026C, strain gcn3, active compounds read low 1.01 | locus YKR091W, strain srl3, active compounds read low 1 | locus YLL001W, strain dnm1, active compounds read low 0.996 | locus YLL026W, active compounds read low 1.01 | locus YLL041C, strain sdh2, active compounds read low 1.01 | locus YLR027C, strain aat2, active compounds read low 0.996 | locus YLR113W, strain HOG1, active compounds read low 0.969 | locus YLR221C, strain rsa3, active compounds read low 1 | locus YLR258W, strain gsy2, active compounds read low 1.01 | locus YLR262C, strain YPT6 (second series), active compounds read low 1 | locus YLR320W, strain mms22, active compounds read low 1 | locus YLR342W, strain FKS1, active compounds read low 1 | locus YLR357W, strain rsc2, active compounds read low 1.02 | locus YLR370C, strain arc18, active compounds read low 1.01 | locus YLR384C, strain iki3, active compounds read low 0.998 | locus YML120C, strain ndi1, active compounds read low 1 | locus YMR058W, strain fet3, active compounds read low 1.02 | locus YMR125W, strain sto1, active compounds read low 1.01 | locus YMR129W, active compounds read low 1 | locus YMR205C, strain PFK2, active compounds read low 1.01 | locus YMR231W, strain pep5, active compounds read low 1.01 | locus YNL071W, strain lat1, active compounds read low 1 | locus YNL183C, strain NPR1, active compounds read low 0.975 | locus YNL209W, strain ssb2, active compounds read low 1 | locus YNL248C, strain rpa49, active compounds read low 0.993 | locus YNL322C, strain KRE1 (second series), active compounds read low 1.01 | locus YNR049C, strain mso1, active compounds read low 1.01 | locus YOR001W, strain rrp6, active compounds read low 1.03 | locus YOR070C, strain gyp1, active compounds read low 1 | locus YOR080W, strain dia2, active compounds read low 1 | locus YOR083W, strain WHI5, active compounds read low 1.02 | locus YOR106W, strain vam3, active compounds read low 1.04 | locus YOR231W, strain MKK1, active compounds read low 1.02 | locus YOR265W, strain rbl2, active compounds read low 1 | locus YOR270C, strain vph1, active compounds read low 0.999 | locus YOR290C, strain snf2, active compounds read low 1.01 | locus YPL051W, strain arl3, active compounds read low 1 | locus YPL078C, strain atp4, active compounds read low 1.02 | locus YPL106C, strain sse1, active compounds read low 1.01 | locus YPL240C, strain hsp82, active compounds read low 1 | locus YPL256C, strain CLN2, active compounds read low 0.986
